Values joined by “and” are separate entries in the source; they are usually repeats but may differ in a detail not shown here. Identical values can stand only once. Records with an inconclusive call do not appear. Active and inactive are the calls of the source. Calls come from the whole dose curve.
Assay: qHTS Assay for Lipid Storage Modulators (AID 1519); for activity change, negative = inhibition: % is set by controls: 0 for no effect and ±100 for the full control effect
Conditions: Drosophila S3 cells, BODIPY lipid droplet/cell ratio, laser cytometry, cells loaded with oleic acid
Excerpt: NIH Molecular Libraries Probe Production Centers Network [MLPCN]
NIH Chemical Genomics Center [NCGC]
Assay Submitter (PI): Beller, Mathias; Max-Planck-Institut fur Biophysikalische Chemie
NCGC Assay Overview: Storing lipids as a reservoir for energy or the anabolism of elementary metabolites is a common feature of probably all cells and is conserved from bacteria to humans. The universal cellular lipid storage organelle is the so-called lipid storage droplet (LD). Although ubiquitous, LDs share a simple structure composed of a hydrophobic core that harbors the storage lipids, which is shielded by a droplet-specific phospholipid monolayer to which proteins are attached. The current model of LD biogenesis involves an incorporation of the lipid core into the membrane leaflets of the endoplasmic reticulum (ER) followed by a subsequent budding-like maturation of a LD, which ultimately pinches off. Once released, LD volume can increase by localized lipogenesis or fusion of existing droplets. Storage lipids are re-mobilized enzymatically by lipase activity. Lipase regulation in the adipocyte is heavily studied and involves multiple components including catecholamine signaling, the LD-associated proteins Perilipin and comparative gene identification-58 (CGI-58) and at least two lipases named hormone sensitive lipase (HSL) and adipocyte triglyceride lipase (ATGL). LD regulation outside of the adipocyte is poorly understood and only few components are known. However, there is an urgent need to learn more about ectopic fat depots as mislocalized storage of lipids, for example in the liver or muscle, is an eminent health problem associated with insulin resistance or the metabolic syndrome. We developed a laser-scanning cytometer assay to enable 1,536-well screening and combined the results of the small molecules screen with an RNAi database based on lipid storage.
NCGC Assay Protocol Summary:
We dispensed 4 uL of cells at 1.25 x 10^6 cells/mL into LoBase Aurora COC 1,536-well plates (black walled, clear bottom) with a bottle-valve solenoid-based dispenser (Aurora) to obtain 5,000 cells/well. Triacsin C (Sigma-Aldrich T-4540), an inhibitor of long-chain fatty acyl CoA synthetase that blocks synthesis of triglycerides, was used as a positive control for lipid under-storage. A total of 23 nL of compound solution of different concentrations were transferred to the assay plates using a Kalypsys pin tool equipped with a 1,536-pin array containing 10-nL slotted pins (FP1S10, 0.457-mm diameter, 50.8 mm long; V&P Scientific). One microliter of oleic acid (400 uM) was added, and the plate was lidded with stainless steel rubber gasket lined lids containing pinholes. […] Fluorescence was detected by excitation of the fluorophores with a 488-nm laser on an Acumen Explorer (TTP Lab Tech). The total intensity in channel 1 (500-530 nm) reflected lipid droplet accumulation. […] The ratio of the total intensity in PMT channel 1 over total intensity of channel 3 was also calculated. Percent activity was computed relative to an internal control (100% inhibited lipid droplet deposition due to the presence of 20 uM Triacsin C), which was added to 32 wells/plate.

[1] = measured here: cell count channel max response
[2] = measured here: lipid channel max response

| SMILES | activity change, negative = inhibition (at 25.7 µM (top of the series)) | activity change, negative = inhibition (at 57.5 µM (top of the series)) | max response [1] | max response [2] |
| --- | --- | --- | --- | --- |
| CC(C)NC[C@@H](O)COc1ccc(COCCOC(C)C)cc1 | -1.04% (inactive) | 0.281% (inactive) | 2.54% and -5.68% | 6.08% and -6.81% |
| CC(C)NC[C@@H](O)COc1cccc2[nH]ccc12 | 0.0529% (inactive) | 6.23% (inactive) | -7.16% and 6.39% | -7.67% and 11.8% |
| CCN(Cc1ccncc1)C(=O)[C@@H](CO)c1ccccc1 | -4.57% (inactive) | – | -10.2% | -15.1% |
| CC(C)C[C@H](NC(=O)N1CCCCCC1)C(=O)N[C@H](Cc1cn(C)c2ccccc12)C(=O)N[C@H](Cc1ccccn1)C(=O)O | – | -4.14% (inactive) | 14.7% | 9.02% |
| O=C(O)Cc1cc2ccccc2nc1C(=O)O | – | -1.15% (inactive) | 1.68% | 0.785% |
| Nc1ncnc2c1ncn2[C@@H]1O[C@H](COP(=O)(O)OP(=O)(O)O)[C@@H](O)[C@H]1O | – | 5.3% (inactive) | -2.57% | 2.42% |
| O=C(OC1Cc2c(O)cc(O)cc2OC1c1cc(O)c(=O)c2c(O)c(O)cc(C3Oc4cc(O)cc(O)c4CC3OC(=O)c3cc(O)c(O)c(O)c3)c2c1)c1cc(O)c(O)c(O)c1 (stereo unspecified) | – | 15% (inactive) | -10.5% | 7.68% |
| Cc1ncc2c(c1O)COP(=O)(O)OC2 | – | 0.354% (inactive) | -3.73% | -4.32% |
| C[N+](C)(CCCCCC[N+](C)(C)CCCN1C(=O)c2ccccc2C1=O)CCCN1C(=O)c2ccccc2C1=O | – | -4.59% (inactive) | -18.6% | -20.9% |
| N[C@]1(C(=O)O)CCc2cc(P(=O)(O)O)ccc21 | – | -2.38% (inactive) | -7.84% | -8.48% |
| N[C@H](C(=O)O)c1nn[nH]n1 | – | 1.12% (inactive) | -0.925% | -0.771% |
| CC(C)[C@@H]1[C@H]2CC[C@H](C2)[C@H]1N | – | -6.29% (inactive) | -11.1% | -17.5% |
| CCCCCCCCCCCC(=O)O[C@H](CC(=O)O)C[N+](C)(C)C | – | -2.15% (inactive) | -5.13% | -11.1% |

From PubChem BioAssay (NCATS)
